# Screening data from PubChem.
# Sfp inh – blocks B. subtilis Sfp PPTase activity; Biochemical Sfp PPTase activity, qHTS; actives 3.5% (n = 310,000); Potency, µM, most hits filed as inhibitors;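 also: the enzyme is Sfp with the accession as filed and its product quenches rhodamine fluorescence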
#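 Buffer: 50 mM Hepes-Na pH 7.6, 10 mM MgCl2, 0.01% Nonidet P-40, 0.01% BSA. Enzyme 15 nM, pre-exposed to compound 15 min; substrates then added and fluorescence change tracked over 30 min.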
# Tau fibril ThT – inhibitors of human tau fibril formation, thioflavin T binding | actives 2.1% (n = 270,000) | AID 1460 | P10636 | Potency, µM (titrated, usually from 57.4 µM), usual class: inhibitors | recombinant tau K18 P301L, heparin-induced fibrillization, ThT fluorescence; also: nearly all actives have a fitted effect of over 55% in size
# Target sequence (P10636 561-689 P618L limits assumed): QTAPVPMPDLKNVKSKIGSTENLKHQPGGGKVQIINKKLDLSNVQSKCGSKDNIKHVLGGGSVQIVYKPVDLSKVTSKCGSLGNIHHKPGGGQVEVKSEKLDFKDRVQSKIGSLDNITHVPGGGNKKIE
#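 K18 P301L tau (15 uM + 0.24 uM Alexa 594-tagged), heparin 20 uM, NaOAc pH 7, 6 h 37 C; ThT 30 uM, 1 h RT, ex 450/em 510 nm.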
# Tau fibril FP – inhibitors of human tau fibril formation; K18 P301L tau heparin fibrillization, Alexa594 FP, 6 h; AID 1468; Potency, µM (doses to about 57.7 µM), most hits filed as inhibitors; actives 0.39% (n = 280,000); also: nearly all actives have a fitted effect of over 55% in size
#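 Human K18 P301L fragment (15 uM unlabeled plus 0.24 uM Alexa 594-labeled) in 100 mM sodium acetate pH 7 with compound, aggregation induced by 20 uM heparin for 6 hr at 37 C. ThT (30 uM) added for 1 hr, then Alexa 594 FP read.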
# Coupling enz – coupling enzyme interference in Giardia aldolase counter-screen. actives 0.67% (n = 290,000). coupling enzyme system counterscreen, AmpLite Red fluorescence. activity change, negative = inhibition, % at 58.2 µM, hits read low; in the data active = activity change below about -30%
#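 Counterscreen of the coupled detection system alone, without aldolase: glyceraldehyde-3-phosphate coupling enzymes plus AmpLite Red readout. Compounds at 57.5 uM final, 10 min RT preincubation, 20 min RT reaction, fluorescence 525/598 nm.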
# Tau fluor counter – counter-screen for tau fibril formation inhibitors; Potency, µM (highest dose often 57.7 µM); tau K18 P301L Alexa594 fluorescence, heparin fibrillization; AID 1463; actives 0.93% (n = 280,000); also: nearly all actives have a fitted effect of over 55% in size
#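 Human tau K18 P301L (15 uM unlabeled, 0.24 uM Alexa 594-labeled) in 100 mM sodium acetate pH 7 with 20 uM heparin, 6 hr at 37 C. ThT 30 uM added, 1 hr ambient; Alexa 594 FP and total fluorescence read at 555/632 nm.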
# Hits are given with their value; 0 = inactive; ? = inconclusive; - = not tested or not shown; [ ] = dose if it differs, or a comment. Compounds with a hit are over-represented: about 5.2% of the library has one in this group of screens. Unless noted, calls follow the shape of the dose curve; as a rule, active = well fitted curve in the direction sought with a large enough effect; inconclusive = small, poorly fitted or top-dose-only effect, or another doubt; inactive = no such curve, though single readings can be large; an effect the other way counts as inactive or inconclusive.
SMILES,Sfp inh,Tau fibril ThT,Tau fibril FP,Coupling enz,Tau fluor counter
NS(=O)(=O)c1ccc(N/N=C/C=C/c2ccccc2[N+](=O)[O-])cc1,0,-,-,0,-
CCOC(=O)c1cnc(SSc2ncc(C(=O)OCC)c(N)n2)nc1N,7.9µM,-,-,0,-
CCc1ccc2[nH]c(=O)c(CN(Cc3ccccc3)Cc3nnnn3Cc3ccco3)cc2c1,17.8µM,0,0,0,0
O=S(=O)(O)c1cc(I)c(O)c2ncccc12,2.5µM,-,-,-,-
COc1ccc(-c2nc(-c3cccs3)c(-c3cccs3)[nH]2)cc1OC,0,?,0,0,10µM[quencher]
O=C(c1ccc2c(c1)OCO2)C1CCCN(C(=O)Nc2ccc(F)cc2F)C1 (stereo not drawn),0,0,0,0,0
O=[N+]([O-])c1ccc(O)c(C=Nc2ccc3oc(Cc4ccc(Cl)cc4)nc3c2)c1,28µM,?,0,-35,?
O=C1CN(C(=O)c2ccc(S(=O)(=O)N3CCCC3)cc2)C(c2ccc(F)cc2)c2cc(Br)ccc2N1 (stereo not drawn),-,0,0,-,0
CCCCCCCCCCCCCCCCOCCOCCOCCOCCOCCOCCOCCOCCOCCOCCOCCOCCOCCOCCOCCOCCOCCOCCOCCOCCO,50µM,-,-,-,-
CC(=O)OC[C@@H]1O[C@H](CCO/N=C(\C)CCN2CCCCc3nc(C)c(C)cc32)C=C[C@@H]1OC(C)=O,0,0[11.5 µM],0[11.6 µM],0,0[11.6 µM]
Cc1ccc(CNc2oc(-c3ccco3)nc2C#N)cc1,0,0,?,0,0
CCN(CC)c1ccc(/C=N/Nc2ccc(C)cc2)c(O)c1,40µM,25µM,0,0,?
O=C1CC(c2cccc(F)c2)c2c(c3ccccc3[nH]c2=O)O1 (stereo not drawn),6.3µM,0,0,0,0
COC(=O)c1c(NC(=O)c2c(C)noc2C)sc2c1CCCCCC2,0,0,0,0,0
CCCCCCOC(=O)C1(O)CC2OC1(C)n1c3ccccc3c3c4c(c5c6ccccc6n2c5c31)C(=O)NC4 (stereo not drawn),0,0,0,0,0
O=c1[nH]c2ccc(Cl)cc2c(-c2ccccc2)c1CN1CCOCC1,0,?,0,0,0
C[C@@H]1/C=C\CC(=O)OC[C@H](C)C(=O)N[C@@H](Cc2ccccc2)C(=O)OC1,0,0[11.5 µM],?,0,0[11.6 µM]
Cc1ccc(C)c(S(=O)(=O)ON2C(=O)c3ccccc3C2=O)c1,18µM,?,0,0,0
COc1cc(Cl)c(C)cc1NC(=O)c1cc2c(Cl)nc3ccc(C)cc3c2s1,-,0,0,-,0
O=[N+]([O-])c1ccc(N2CCN(C(=S)NC3CCCCC3)CC2)cc1,0,10µM,0,-,?
O=C(Nc1ccc(N2CCCCC2)cc1)c1ccc2ccccc2n1,?,13µM,0,0,?
Cc1ccc(-n2c(SCc3ccccc3C)nc3[nH]ncc3c2=O)cc1C,-,0,?,-,0
Cc1cc(C(=O)CSc2nnc(-c3ccccc3F)o2)c(C)n1Cc1cccs1,28µM,?,0,0,0
COc1ccc(CNC(=O)C2CCN(S(=O)(=O)Cc3ccccc3)CC2)cc1,-,?,0,-,0
CCOC(=O)C1=C(O)/C(=C/c2ccc(CNC(=O)C(=O)Nc3ccc(C)cc3)o2)N=C1C,39.8µM,?,0,0,0
SMILES,Sfp inh,Tau fibril ThT,Tau fibril FP,Coupling enz,Tau fluor counter
Cc1ccc(OCCn2cc(/C=N/NC(=O)c3ccncc3)c3ccccc32)cc1,0,0,0,0,13µM[quencher]
Nc1ccc(Br)c2c1C(=O)c1ccccc1C2=O,50.1µM,5.01µM,0,0,?
CCc1cccc(NC(=O)CN(C)S(=O)(=O)c2ccc3c(c2)CCCN3C(C)=O)c1,-,0,0,-,0
C[C@H]1/C=C\CC(=O)OC[C@H](C)C(=O)N2CCC[C@@H]2C(=O)OC1,0,0[11.5 µM],0[11.6 µM],0,0[11.6 µM]
COc1ccccc1/C=C/C(=O)Nc1cccnc1Cl,0,-,-,0,-
N#Cc1ccc(-c2cccs2)nc1SCc1ccc(Cl)cc1Cl,-,0,0,-,0
CCOC(=O)c1cc(S(=O)(=O)N2CCN(c3ccc(C)cc3C)CC2)[nH]n1,-,0,0,-,0
COc1ccc2[nH]cc(CCn3ccc(O)c(C/C=C/c4ccccc4)c3=O)c2c1,0,?,?,0,25µM[quencher]
CCOC(=O)C(C(=O)OCC)N(Cc1cc(OC)ccc1OC)C(=O)C1CC(CO[Si](C)(C)C(C)(C)C)=CN1C(=O)OC(C)(C)C (stereo not drawn),0,-,-,0,-
Cn1c(=S)ccc2ccccc21,45µM,?,0,0,0
COc1ccccc1/C=N/NC(=O)c1ccc(NC(=O)c2cccc([N+](=O)[O-])c2)cc1,0,?,0,0,0
O=C(Nc1ccc(N2CCN(C(=O)c3ccc(Cl)cc3)CC2)cc1)c1ccc([N+](=O)[O-])o1,0,12.6µM,0,0,?
CCOc1ccc(CN2CCC(Cc3ccccc3)CC2)cc1,0,-,-,0,-
C/C(=N\Nc1nc2ccccc2[nH]1)c1ccccn1,0,-,-,0,-
COc1cc(/C=C/C(=O)O)cc(S(=O)(=O)Nc2ccc3nc(C)sc3c2)c1OC,40µM,0,0,0,0
O=C(NCCNC(=O)c1cc(OCC(F)(F)F)ccc1OCC(F)(F)F)Nc1cccc(C(F)(F)F)c1,?,0,10µM,0,?
COc1ccc(-n2ccnc(NCCc3ccc(S(N)(=O)=O)cc3)c2=O)cc1,-,0,0,-,0
Cc1cccc(NC(=O)c2ccc(Cn3nc(N4CCN(c5ccccc5)CC4)ccc3=O)o2)c1C,-,?,0,-,0
CCOC(=O)CNC(=O)O[C@@H]1C(=O)c2cc(OC)ccc2O[C@H]1c1ccc(OC)c(Br)c1,0,0,0,0,?
C/C(=N\Nc1nc2ccccc2[nH]1)c1ccc2c(c1)OCCO2,0,14.1µM,0,0,?
CCOCc1nnc(NC(=O)COC)s1,50µM,0,?,0,0
O=C(CSC(=S)N1CCOCC1)Nc1nc(=O)c2ccccc2s1,79µM,0,?,0,0
Cc1ccc(NC(=O)CSCC(=O)Nc2ncc3c(n2)CC(c2ccco2)CC3=O)cc1 (stereo not drawn),14µM,?,0,0,0
O=c1[nH]c(-c2ccccn2)nc2ccccc12,79.4µM,0,0,0,0
Cc1ccc(C(=O)/C=C/Nc2ccc([N+](=O)[O-])cc2Br)cc1,0,?,0,0,0
C=C1CCC[C@]2(C)C[C@H]3OC(=O)C(CNCCN(CC)CC)[C@H]3CC12 (stereo partly drawn),56µM,-,-,0,-
CCc1ccc2occ(CC(=O)Nc3ccc(OC)c(Cl)c3)c2c1,-,?,?,-,25µM[quencher]
Cc1ccc2c(c1)-c1c(c(C(=O)N3CCN(c4cc(Cl)ccc4C)CC3)nn1C)CS2,-,0,0,-,0
Nc1ccc(C(=O)Nc2nc3ccccc3s2)cc1,0,0,0,0,0
Cc1ccc(/C=N/NC(=O)C(C)Oc2cccc3ccccc23)o1 (stereo not drawn),56µM,-,-,0,-
